Most compounds without a hit are left out; they make up all but 3.8% or so of the library.
Hsp70 activator = Hsp70 transcriptional activation, primary screen. AID 1203. activation, % at 10 µM. actives 0.04% (n = 200,000). HeLa Hsp70 promoter luciferase reporter, luminescence; scaled: vehicle 0, proteasome-inhibitor control 100%;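 active = activation above the mean across all tested compounds plus 3 SD, cutoff set per campaign, cut at about 5.5% in these data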
HSF-1 act = increases HSF-1 driven luciferase reporter signal | NIH3T3-HGL HSF-1 luciferase reporter, MG132, 8 h; 100% = twice DMSO control signal | activation, % at 9 µM | actives 1.7% (n = 300,000) | AID 504408;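 active = mean replicate activation of at least 50% with a set share of replicates each reaching 50%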
HSP90 inh = blocks HSP90-mediated luciferase refolding in reticulocyte lysate; actives 0.91% (n = 290,000); inhibition, % at 5.6 µM; Rabbit reticulocyte lysate, luciferase refolding luminescence, 3 h; AID 1789;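 active = inhibition above the screen-wide mean plus 3 SD, computed separately per campaign, cut at about 16% in these data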;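 note: inhibitors lower the luminescence because luciferase stays unfolded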
NALP1 yeast inh = blocks the NALP1 inflammasome reconstituted in yeast; S. cerevisiae NALP1/ASC/caspase-1 growth, X-gal OD620, 72 h; actives 0.61% (n = 280,000); inhibition, % at 10 µM; in the data active = inhibition mostly above about 24%, no sharp cut-off; inactive = mostly below about 32%
pCIP destab = lowers stability of the mouse p/CIP coactivator protein; AID 1984; F442A p/CIP-EGFP cells, EGFP fluorescence, 16 h; decrease of EGFP signal, % at 10 µM; actives 0.01% (n = 290,000); Q05BA5;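 active = EGFP signal decrease of at least 30% at 10 µM or well 3 SD below plate mean, unless failing retest; inactive = the rest, including hits failing retest or dose response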
Target sequence (Q05BA5 1-1403): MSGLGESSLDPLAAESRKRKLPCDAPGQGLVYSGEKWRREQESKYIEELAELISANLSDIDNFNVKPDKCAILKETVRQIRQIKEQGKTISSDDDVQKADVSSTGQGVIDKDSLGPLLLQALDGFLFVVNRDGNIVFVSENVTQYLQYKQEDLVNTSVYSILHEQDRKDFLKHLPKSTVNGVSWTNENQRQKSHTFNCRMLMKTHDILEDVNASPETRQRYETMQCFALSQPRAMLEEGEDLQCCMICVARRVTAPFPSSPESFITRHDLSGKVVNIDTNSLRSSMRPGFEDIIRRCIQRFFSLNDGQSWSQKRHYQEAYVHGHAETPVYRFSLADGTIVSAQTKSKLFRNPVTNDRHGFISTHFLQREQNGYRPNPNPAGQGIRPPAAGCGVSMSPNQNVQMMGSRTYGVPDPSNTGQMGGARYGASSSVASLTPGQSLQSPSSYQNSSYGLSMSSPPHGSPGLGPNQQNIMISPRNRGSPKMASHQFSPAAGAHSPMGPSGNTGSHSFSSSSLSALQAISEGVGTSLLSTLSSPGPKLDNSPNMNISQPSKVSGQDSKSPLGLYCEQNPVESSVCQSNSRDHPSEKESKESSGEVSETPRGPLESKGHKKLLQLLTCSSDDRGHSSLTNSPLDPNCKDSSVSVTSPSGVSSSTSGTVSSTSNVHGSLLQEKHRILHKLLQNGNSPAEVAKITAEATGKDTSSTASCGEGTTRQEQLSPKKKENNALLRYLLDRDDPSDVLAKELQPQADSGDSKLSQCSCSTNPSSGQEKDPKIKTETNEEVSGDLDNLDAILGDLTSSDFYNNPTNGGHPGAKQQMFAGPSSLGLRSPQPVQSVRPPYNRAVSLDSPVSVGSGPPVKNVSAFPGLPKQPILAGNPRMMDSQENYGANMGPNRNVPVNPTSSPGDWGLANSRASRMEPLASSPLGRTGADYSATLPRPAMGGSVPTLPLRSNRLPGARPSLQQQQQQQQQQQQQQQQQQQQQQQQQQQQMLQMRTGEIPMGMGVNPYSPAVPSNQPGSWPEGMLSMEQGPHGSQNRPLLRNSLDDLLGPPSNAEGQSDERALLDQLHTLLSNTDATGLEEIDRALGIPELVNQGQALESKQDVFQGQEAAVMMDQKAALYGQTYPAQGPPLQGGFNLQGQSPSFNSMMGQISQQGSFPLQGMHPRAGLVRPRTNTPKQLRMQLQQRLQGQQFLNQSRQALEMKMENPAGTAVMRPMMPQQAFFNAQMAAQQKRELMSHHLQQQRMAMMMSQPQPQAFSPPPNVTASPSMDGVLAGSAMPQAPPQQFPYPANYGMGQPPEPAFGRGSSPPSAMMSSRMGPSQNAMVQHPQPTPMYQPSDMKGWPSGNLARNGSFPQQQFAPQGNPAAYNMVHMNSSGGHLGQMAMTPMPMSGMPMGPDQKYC
HSF1 inh = HSF1 inhibition. AID 2098. activity change, negative = inhibition, % at 7.5 µM (by protocol). NIH3T3-HGL HSE-luciferase, MG132-induced, luminescence 8 h; hits give low values. actives 0.77% (n = 300,000);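 active = more than half of replicate wells show activity change below -50%, luminescence cut by over half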;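 note: luciferase reports HSF-1 transcriptional activity via heat shock element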
Of the large screens only hits and unclear results are named; the others gave an inactive call.

Clc1ccc2nc(CSc3nncn3-c3ccccc3)cn2c1	none
CC1(C)Cc2c(cnn2-c2ccc(F)cc2)C(NC(=O)c2ccc(=O)oc2)C1 (stereo not drawn)	none (no result: Hsp70 activator)
CCOC(=O)C1CCN(C(=O)c2cc3c(ccc4ccccc43)o2)CC1	HSF-1 act 77 (no result: Hsp70 activator)
Cc1ccc(N(C(=O)c2csnn2)C(C(=O)NC2CCCC2)c2ccncc2)c(C)c1 (stereo not drawn)	HSF-1 act 61 (no result: Hsp70 activator)
CC1=NN(C(=O)c2ccccc2)C(O)(c2ccc(Br)cc2)C1 (stereo not drawn)	HSF-1 act 83.2 (no result: Hsp70 activator)
COC(=O)C1CN(C(=O)C(C)Oc2ccccc2Cl)c2ccccc2O1 (stereo not drawn)	none (no result: Hsp70 activator)
CC(=O)Nc1ccc(NC(=O)C(C)OC(=O)/C=C/c2ccc3c(c2)OCO3)cc1 (stereo not drawn)	none (no result: Hsp70 activator, HSP90 inh, NALP1 yeast inh, pCIP destab)
O=C(Nc1cccc(NC(=O)c2ncn[nH]2)c1)c1cccc(Cl)c1	none
COc1ccc(O)c(/C=N/Nc2nc3ccccc3[nH]2)c1	HSF-1 act 235.6
COC(=O)c1sc(-c2ccc(Cl)cc2)cc1N	none (no result: Hsp70 activator)
COc1ccccc1N1CCN(CC(O)COc2ccc3c(c2)OCO3)CC1 (stereo not drawn)	NALP1 yeast inh 23
O=C(CCl)N1N=C(c2cccs2)CC1c1ccco1 (stereo not drawn)	HSF1 inh -94
COc1ccc(/C=N/NC2=NS(=O)(=O)c3ccccc32)cc1OC	none (no result: Hsp70 activator)
Cc1[nH]c(C)c(S(=O)(=O)N2CCN(c3ccccc3F)CC2)c1C(=O)N1CCCCC1	none (no result: Hsp70 activator)
Cc1cccc(C)c1NC(=O)c1nc(S(=O)(=O)Cc2ccccc2)ncc1Cl	HSF-1 act 596 (no result: Hsp70 activator)
O=C1c2cccc3cccc(c23)C(=O)N1OS(=O)(=O)c1ccccc1	HSF-1 act 118.2
Cc1ccc(OC(=S)Nc2ccc(O)cc2)cc1	NALP1 yeast inh 69 (no result: HSF-1 act, HSF1 inh)
CCN(CC)C(=O)c1ccc2c3c(cccc13)C(=O)N(CCc1ccc(OC)c(OC)c1)C2=O	none
CC(=O)N(C)c1ccc(NS(=O)(=O)c2cccc3nsnc23)cc1	none (no result: Hsp70 activator, NALP1 yeast inh)
N=C1C(c2nc3ccccc3[nH]2)=C(O)CN1c1ccccc1	none
CCc1cc(C(=O)NCC(C)(C)N2CCOCC2)sc1C	HSF1 inh -67.8 (no result: Hsp70 activator, HSP90 inh, NALP1 yeast inh, pCIP destab)
Cc1[nH]c2ccccc2c1C(=O)/C=C\c1ccccc1Cl	none (no result: NALP1 yeast inh)
O=C(N/N=C/c1cccnc1)c1ccc2c(c1)OCCO2	HSF1 inh -63.3
O=C(N/N=C/c1ccc2c(c1)OCO2)c1cccnc1	none (no result: Hsp70 activator)
O=C(NCCCN1CCC(Cc2ccccc2)CC1)C1CCC(=O)N1C1CCCC1 (stereo not drawn)	none
O=C(O)CCCNC(=O)CCCNC(=O)C(c1ccccc1)c1ccccc1	HSF1 inh -63.7
O=[N+]([O-])c1ccc(O)c(/C=N/Nc2nc3ccccc3[nH]2)c1	HSF-1 act inconclusive
Cn1ccnc1SCC(=O)Nc1nc2c(F)c(F)c(F)cc2s1	NALP1 yeast inh 36
O=C(Nc1ccc(N2C(=O)C3C4C=CC(C4)C3C2=O)cc1)Nc1nncs1 (stereo not drawn)	HSF1 inh -86 (no result: Hsp70 activator, HSP90 inh, NALP1 yeast inh)
Cc1ccc(CN=C2Nc3ccccc3CS2)cc1	HSF-1 act 61
CCc1cc2c(=O)n(C(C)C(=O)OC3CCCCC3)cnc2s1 (stereo not drawn)	HSF-1 act 66.5
COCCN(C(=O)COC(=O)/C=C/c1cccs1)c1c(N)n(Cc2ccccc2)c(=O)[nH]c1=O	none (no result: Hsp70 activator, HSP90 inh, NALP1 yeast inh, pCIP destab)
O=C(CN1CCN(c2ccc(F)cc2)CC1)N1CCOCC1	none
O=C(CCC1CCCC1)N=C1SC2CS(=O)(=O)CC2N1c1ccccc1F (stereo not drawn)	HSF-1 act 64.3 (no result: Hsp70 activator)
CCOc1cc(CNCCO)cc(Br)c1OCc1ccccc1Cl	NALP1 yeast inh 32
Cc1ccccc1C(=O)NC(=S)Nc1ccccc1N1CCCC1	none
CN(C)C(CNC(=O)c1cc(S(=O)(=O)N(C)Cc2ccccc2)ccc1Cl)c1ccco1 (stereo not drawn)	none (no result: Hsp70 activator, HSP90 inh, NALP1 yeast inh, pCIP destab)
CC(C)Oc1ccccc1/C=N/n1nnnc1N	none (no result: Hsp70 activator, HSP90 inh, NALP1 yeast inh, pCIP destab)
CN1CCN(c2ccc(-c3cccc(NC(=O)COc4ccc(Cl)cc4Cl)c3)nn2)CC1	HSF1 inh -54.4 (no result: Hsp70 activator, HSP90 inh, NALP1 yeast inh, pCIP destab)
COCCNC(=O)C(OC(=O)c1cccs1)c1ccccc1 (stereo not drawn)	HSF1 inh -54.7
Clc1ccc(-c2nnc(SCc3ccon3)o2)c(Cl)c1	HSF-1 act 58
COc1ccc(OC)c2c1C(=O)C(Cl)=C(Cl)C2=O	NALP1 yeast inh 38.7, HSF1 inh -69.8 (no result: Hsp70 activator)
CCCN(CCC)CCCNC(=O)CN1C(=O)CSc2ccc(S(=O)(=O)N3CCOCC3)cc21	none

High-throughput results from PubChem BioAssay.
